# Results published in PubChem BioAssay (NCATS).
# Records with an inconclusive call do not appear. Values without a mark were called inactive. Activity calls are given as the source filed them. Calls come from the whole dose curve; as a rule, active = well fitted curve in the direction sought with a large enough effect; inconclusive = small, poorly fitted or top-dose-only effect, or another doubt; inactive = no such curve, though single readings can be large; an effect the other way counts as inactive or inconclusive. Non-standard residues stand in square brackets, D forms with d. Residues, ends and D or L forms follow the SMILES beside them. Dip = N[C@H](C(=O)O)C(c1ccccc1)c1ccccc1
# Experiment: BET inhibitor-based combinations targeting novel dependencies in MECOM-rearranged (r) AML: UCSD-AML1 cell line (AID 2202235); note: nearly all actives have a fitted effect of over 40% in size;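 for viability (% of control): plate controls were DMSO vehicle wells for no effect and blank wells for full effect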
# Conditions: UCSD-AML1 AML cells viability, CellTiter-Glo, 48 h; series mostly up to 46 µM; viability (% of control): at the top concentration
# In short: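 Using pin-tool transfer, drugs were added in 11 doses to cells (500/well), incubated 48 hr, and assessed with CellTiter-Glo. Z-AUC is a mean-centring transformation applied separately to each screened line.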
# Potency is the fitted concentration of half-maximal effect.
Structure (SMILES),viability (% of control) [%],Potency
CN1C(=O)N(c2cc(Cl)cc(Cl)c2)C(=O)[C@]12CN(Cc1cc(C(=O)O)cs1)C[C@H]2c1ccc(C#N)cc1,104,
CCOc1cc(CC(=O)N[C@@H](CC(C)C)c2ccccc2N2CCCCC2)ccc1C(=O)O,84.5,
CO[C@H]1/C=C/O[C@@]2(C)Oc3c(C)c(O)c4c(O)c(c(/C=N/N5CCN(C)CC5)c(O)c4c3C2=O)NC(=O)/C(C)=C\C=C\[C@H](C)[C@H](O)[C@@H](C)[C@@H](O)[C@@H](C)[C@H](OC(C)=O)[C@@H]1C,86.4,
CCS(=O)(=O)c1ccc2oc(-c3ccc4ccccc4c3)nc2c1,95.1,
C=C1CCC[C@]2(C)C=C3OC(=O)C(C)=C3C[C@@H]12,108,
CO[C@H]1C[C@@H]2CC[C@@H](C)[C@@](O)(O2)C(=O)C(=O)N2CCCC[C@@H]2C(=O)O[C@H]([C@@H](C)C[C@@H]2CC[C@H](O)[C@H](OC)C2)CC(=O)[C@H](C)C=C(C)[C@@H](O)[C@@H](OC)C(=O)[C@H](C)C[C@H](C)C=CC=CC=C1C,,0.0017 µM (active)
O=C(Nc1cnccc1Cl)N1CCN(Cc2ccc3c(c2)OC(F)(F)O3)CC1,103,
CN(C(=O)CNC(=O)/C=C/c1cccc(Cl)c1)C1CCS(=O)(=O)CC1,99.3,
NCCCC[C@H](NC(=O)[C@@H](NC(=O)[C@H](Cc1c[nH]c2ccccc12)NC(=O)[C@H](CCCCN)NC(=O)[C@H](CCCCN)NC(=O)[C@H](Cc1c[nH]c2ccccc12)NC(=O)[C@H](Cc1c[nH]c2ccccc12)NC(=O)[C@H](CCCCN)NC(=O)[C@@H](N)CCCCN)C(c1ccccc1)c1ccccc1)C(N)=O (H-KKWWKKW[Dip]K-NH2),35.2,
COC(=O)N(CC(=O)O)Cc1cccc(OCc2nc(-c3ccc(Cl)cc3)oc2C)c1,109,
CN(C)CCOc1ccc(/C(=C(/CCCl)c2ccccc2)c2ccccc2)cc1,106,
CS(=O)(=O)c1ccc([C@@H](CC2CCCC2)C(=O)Nc2nccs2)cc1,98.8,

# Experiment: BET inhibitor-based combinations targeting novel dependencies in MECOM-rearranged (r) AML: AML-191 cell line (AID 2202236; note: nearly all actives have a fitted effect of over 35% in size;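 for viability (% of control): plate controls were vehicle wells for no effect and wells without cells for full effect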)
# Conditions: AML-191 viability, CellTiter-Glo luminescence, 48 h; series mostly up to 46 µM; viability (% of control): at the top concentration
# In short: (§1)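 Viability of cells (500 per well) is scored by luminescent CellTiter-Glo at 48 hr post-dosing. Eleven-point titrations are normalized to DMSO and empty controls and reduced to AUC values.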
Structure (SMILES),Potency,viability (% of control) [%]
CCc1cnn2c(NCc3ccc[n+]([O-])c3)cc(N3CCCC[C@H]3CCO)nc12,0.0263 µM (active),
COC(=O)C1=C(C)NC(c2ncc(F)cc2F)=N[C@@H]1c1ccc(F)cc1Cl,,105
COc1ccc2c(c1)[C@]1(C[C@H]1c1ccc3c(/C=C/c4ccc(CN5C[C@@H](C)O[C@@H](C)C5)cc4)n[nH]c3c1)C(=O)N2,0.417 µM (active),
C#C[C@]1(O)CC[C@H]2[C@@H]3CCc4cc(O)ccc4[C@H]3CC[C@@]21C,14.8 µM (active),
CCOC(=N)c1nc2ccc3ncnc(Nc4cc(F)c(F)cc4Cl)c3c2s1,5.25 µM (active),
C/C=C/C[C@@H](C)C(=O)[C@H]1C(=O)N[C@@H](C(C)C)C(=O)N(C)CC(=O)N(C)[C@@H](CC(C)C)C(=O)N[C@@H](C(C)C)C(=O)N(C)[C@@H](CC(C)C)C(=O)N[C@@H](C)C(=O)N[C@H](C)C(=O)N(C)[C@@H](CC(C)C)C(=O)N(C)[C@@H](CC(C)C)C(=O)N(C)[C@@H](C(C)C)C(=O)N1C,9.1 µM (active),
CC(C)c1onc(-c2c(Cl)cccc2Cl)c1COc1ccc(/C=C/c2cccc(C(=O)O)c2)c(Cl)c1,,100
CN(C)c1ccccc1CN1CCCN(Cc2ccccc2N(C)C)C1c1ccncc1,,94.4
C[C@@]1(c2ncncc2F)NC(=O)c2cc(-c3cn[nH]c3)ccc21,20.9 µM (active),
CN(C)CCNC(=O)COc1c2cccc1Cc1cccc(c1OCC(=O)NCCN(C)C)Cc1cccc(c1OCC(=O)NCCN(C)C)Cc1cccc(c1OCC(=O)NCCN(C)C)C2,0.428 µM (active),
CCOc1cc(CC(=O)N[C@@H](CC(C)C)c2ccccc2N2CCCCC2)ccc1C(=O)O,,69.7
C=C1CCC[C@]2(C)C=C3OC(=O)C(C)=C3C[C@@H]12,,108
COC(=O)N(CC(=O)O)Cc1cccc(OCc2nc(-c3ccc(Cl)cc3)oc2C)c1,,88.6
CC[C@H](C)[C@@H]([C@@H](CC(=O)N1CCC[C@H]1[C@H](OC)[C@@H](C)C(=O)N[C@@H](Cc1ccccc1)c1nccs1)OC)N(C)C(=O)[C@@H](NC(=O)[C@H](C(C)C)N(C)C)C(C)C,,7.63
C=CC(=O)N1CC(N2CCN(C(=O)CNc3cc(C4(C)CC4)c(Cl)cc3O)CC2)C1,,99.3
CS(=O)(=O)c1ccc([C@@H](CC2CCCC2)C(=O)Nc2nccs2)cc1,,79.3

# Experiment: BET inhibitor-based combinations targeting novel dependencies in MECOM-rearranged (r) AML: AML-194 cell line (AID 2202237; note: nearly all actives have a fitted effect of over 40% in size;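 for viability (% of control): plate controls were vehicle wells for no effect and wells without cells for full effect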)
# Conditions: AML-194 (MECOM-r AML) viability, CellTiter-Glo, 48 h; series mostly up to 46 µM; viability (% of control): at the top concentration
# In short: as §1
Structure (SMILES),Potency,viability (% of control) [%]
CCc1cnn2c(NCc3ccc[n+]([O-])c3)cc(N3CCCC[C@H]3CCO)nc12,0.0372 µM (active),
COC(=O)C1=C(C)NC(c2ncc(F)cc2F)=N[C@@H]1c1ccc(F)cc1Cl,,91.3
O=C(CCNC(=O)c1ccc(OC(F)(F)F)cc1)N[C@@H]1CCCc2ccccc21,,72
Cc1c(-c2ccc(-c3ccccc3F)cc2)nc2ccc(F)cc2c1C(=O)O,0.662 µM (active),
O=C(/C=C/c1ccc(Cl)cc1)N1CCC2(CC1)CN(Cc1ccc(Cl)c(Cl)c1)C(=O)O2,,87.2
C=C1C[C@H]2C=Nc3cc(OCCCOc4cc5c(cc4OC)C(=O)N4CC(=C)C[C@H]4C=N5)c(OC)cc3C(=O)N2C1,0.0015 µM (active),
CCN(CC)C(=O)Cc1csc(NS(=O)(=O)c2cccc(Cl)c2C)n1,,89.4
C#C[C@]1(O)CC[C@H]2[C@@H]3CCc4cc(O)ccc4[C@H]3CC[C@@]21C,20.9 µM (active),
C/C=C/C[C@@H](C)C(=O)[C@H]1C(=O)N[C@@H](C(C)C)C(=O)N(C)CC(=O)N(C)[C@@H](CC(C)C)C(=O)N[C@@H](C(C)C)C(=O)N(C)[C@@H](CC(C)C)C(=O)N[C@@H](C)C(=O)N[C@H](C)C(=O)N(C)[C@@H](CC(C)C)C(=O)N(C)[C@@H](CC(C)C)C(=O)N(C)[C@@H](C(C)C)C(=O)N1C,10.2 µM (active),
Cc1cc(Oc2ccc3nc(COc4ccc(CC5SC(=O)NC5=O)cc4)n(C)c3c2)cc(C)c1N (stereo not given),,107
CC(C)c1onc(-c2c(Cl)cccc2Cl)c1COc1ccc(/C=C/c2cccc(C(=O)O)c2)c(Cl)c1,,101
Cc1noc(-c2ccc(-c3ccc(C4(C(=O)O)CC4)cc3)cc2)c1NC(=O)O[C@H](C)c1ccccc1,,94.5
CN(C)c1ccccc1CN1CCCN(Cc2ccccc2N(C)C)C1c1ccncc1,,91.4
CC1=C(c2ccc(O)cc2)[C@H](c2ccc(OCCN3CCCCC3)cc2)Oc2cc(O)ccc21,,69.4
CCCCN(CCCC)CCC(O)c1cc2c(Cl)cc(Cl)cc2c2cc(C(F)(F)F)ccc12 (stereo not given),29.5 µM (active),
COc1ccc(CC2c3cc(OC)c(OC)cc3CC[N+]2(C)CCC(=O)OCCCCCOC(=O)CC[N+]2(C)CCc3cc(OC)c(OC)cc3C2Cc2ccc(OC)c(OC)c2)cc1OC (stereo not given),,90
CN1C(=O)N(c2cc(Cl)cc(Cl)c2)C(=O)[C@]12CN(Cc1cc(C(=O)O)cs1)C[C@H]2c1ccc(C#N)cc1,,95.4
Cc1c(O)cccc1C(=O)NC(CSc1ccccc1)C(O)CN1CC2CCCCC2CC1C(=O)NC(C)(C)C (stereo not given),26.3 µM (active),
C=C1CCC[C@]2(C)C=C3OC(=O)C(C)=C3C[C@@H]12,,106
O=C(Nc1cnccc1Cl)N1CCN(Cc2ccc3c(c2)OC(F)(F)O3)CC1,,92.1
CC(=O)N1CCN(c2ccc(NC(=O)Cc3cnc(-c4ccnc(F)c4)c(C)c3)nc2)CC1,,101
NCCCC[C@H](NC(=O)[C@@H](NC(=O)[C@H](Cc1c[nH]c2ccccc12)NC(=O)[C@H](CCCCN)NC(=O)[C@H](CCCCN)NC(=O)[C@H](Cc1c[nH]c2ccccc12)NC(=O)[C@H](Cc1c[nH]c2ccccc12)NC(=O)[C@H](CCCCN)NC(=O)[C@@H](N)CCCCN)C(c1ccccc1)c1ccccc1)C(N)=O (H-KKWWKKW[Dip]K-NH2),,89.5
CCCCCCCCCCCCCC(=O)N[C@H](CO)[C@H](O)c1ccc([N+](=O)[O-])cc1,,96.2
COC(=O)N(CC(=O)O)Cc1cccc(OCc2nc(-c3ccc(Cl)cc3)oc2C)c1,,96.8
CC[C@H](C)[C@@H]([C@@H](CC(=O)N1CCC[C@H]1[C@H](OC)[C@@H](C)C(=O)N[C@@H](Cc1ccccc1)c1nccs1)OC)N(C)C(=O)[C@@H](NC(=O)[C@H](C(C)C)N(C)C)C(C)C,,12.9
Cc1nc(C)c(CN2CCN(C(c3ccc(F)cc3)c3ccc(F)cc3)CC2)nc1C,20.9 µM (active),
C=CC(=O)N1CC(N2CCN(C(=O)CNc3cc(C4(C)CC4)c(Cl)cc3O)CC2)C1,,86.8
